Bioassay records as filed in PubChem BioAssay.
aSyn UTR act: Activators working through SNCA 5'UTR binding (MLPCN) | activity score, % (tested at 7.5 µM), hits read low | actives 7.1% (n = 300,000) | AID 1814 | alpha-synuclein 5'UTR reporter, activators screen; in the data active = activity score below about -60%
Starred values were filed as active, the others as inactive. These entries were drawn from the full list.

Screening Cc1ccc(C(=O)NC(=S)N(C)C2CCCCC2)cc1 returned aSyn UTR act -84*.
Screening Cc1ccc(NC(=O)c2ccc(NCCN)c([N+](=O)[O-])c2)cc1 returned aSyn UTR act -99*.
`Cc1cc(N2CCCCCC2)nc2ccc(F)cc12` gave aSyn UTR act -64*.
For Cc1ccc(S(=O)(=O)N(C)c2ccc(OCC(=O)Nc3nc(-c4ccccc4)cs3)cc2)cc1 the results were aSyn UTR act -73*.
For COc1cccc(/C=N/NC(=O)c2cc3cc([N+](=O)[O-])ccc3s2)c1O the results were aSyn UTR act 107.
CN1CCc2c(sc3c2C(=O)NC(c2cccc(OC(=O)c4cccs4)c2)N3)C1 (stereo not given) was read as aSyn UTR act -108*.
`Cc1cc(OCC(=O)N2CCCC2)ccc1Cl` gave aSyn UTR act -91*.
Screening COc1cc(OC)c2c(=O)cc(-c3ccccc3)oc2c1 returned aSyn UTR act -102*.
CCN(CC)c1ccc(/C=N/NC(=O)OC(C)(C)C)cc1 was read as aSyn UTR act -153*.
Screening Cc1ccc2oc(-c3ccc(C)c(NC(=O)Cc4cccs4)c3)nc2c1 returned aSyn UTR act -142*.
Cc1cc(NC(=O)c2ccccc2)c(Cl)cc1N was read as aSyn UTR act 64.
For O=C(CN1CCN(Cc2ccccc2)CC1)N/N=C\C=C/c1ccco1 the results were aSyn UTR act -71*.
For NS(=O)(=O)c1cccc(NC(=S)NC(=O)C23CC4CC(CC(C4)C2)C3)c1 the results were aSyn UTR act -62*.
C/C(=N\NC(=O)c1nc2ccccn2c1C)c1ccco1 was read as aSyn UTR act -135*.
Screening Cc1ccc(CSc2nnc(-c3ccco3)o2)cc1 returned aSyn UTR act -154*.
Screening CCCCS/C(N)=N/N=C/c1cc(C)ccc1O returned aSyn UTR act -76*.
Screening NC(=O)CSc1nc2sc(-c3ccccc3)cc2c(=O)n1N returned aSyn UTR act -64*.
For O=C(CSC1=NCCS1)N1CCc2ccccc21 the results were aSyn UTR act -198*.
Screening Nc1ccc2c(c1)C(=O)C(=O)c1ccccc1-2 returned aSyn UTR act 130.
Screening Cc1cccc(C(=O)NC2=NCCS2)c1 returned aSyn UTR act -56*.
For O=C1NCCc2c1[nH]c1ccc([N+](=O)[O-])cc21 the results were aSyn UTR act 70.
Screening COc1cc(C(=O)Nc2ccc(C(C)=O)cc2)c(Br)c(OC)c1OC returned aSyn UTR act -83*.
Screening c1ccc(-n2ncc3c(NCCCN4CCOCC4)ncnc32)cc1 returned aSyn UTR act -97*.
For Cc1ccc(NC(=O)C(=O)Nc2ccccn2)cc1 the results were aSyn UTR act 71.
Screening CSc1cccc(NC(=S)N2CCC(c3ccccc3)C2)c1 (stereo not given) returned aSyn UTR act -76*.
COc1ccc(/C=C/C2=NNC(=O)CC2)cc1 was read as aSyn UTR act 60.
For COc1ccc2c(c1)C(=O)CC(c1ccc3c(c1)OCCO3)O2 (stereo not given) the results were aSyn UTR act -272*.
For O=C(NCCc1ccccc1)c1ccc(Cl)c([N+](=O)[O-])c1 the results were aSyn UTR act -99*.
N#Cc1ccsc1NC(=O)COC(=O)c1ccc(NC(N)=O)cc1 was read as aSyn UTR act -78*.
Screening COc1cc(/C=N/NS(=O)(=O)c2ccc(C)cc2)ccc1OCc1ccc(C(=O)O)cc1 returned aSyn UTR act 84.
Screening Cn1cnnc1SCC(=O)c1ccc2c(c1)CCCC2 returned aSyn UTR act -71*.
`Cc1ccc(-c2csc(NC(=O)c3ccco3)n2)cc1C` gave aSyn UTR act -209*.
Screening Cc1ccc(N/N=C2\CCS(=O)(=O)c3sccc32)cc1 returned aSyn UTR act -89*.
For Cc1nc2ncccn2c1-c1csc(Nc2ccc(O)cc2)n1 the results were aSyn UTR act -67*.
For Cc1cccc(NC(=S)NCc2ccccn2)c1 the results were aSyn UTR act -77*.
For O=C(N=c1nc2ccccn2s1)c1ccccc1 the results were aSyn UTR act -180*.
CC(C)(C)c1cc(NC(=O)c2cccnc2)no1 was read as aSyn UTR act -102*.
For Cc1cccc(C(=O)Nc2ccc(N3CCN(S(C)(=O)=O)CC3)cc2)c1 the results were aSyn UTR act -84*.
Screening Cc1cccc(OCCCn2c(=O)sc3ccccc32)c1 returned aSyn UTR act -90*.
CCOc1ccc2c(c1)S/C(=C\c1cccs1)C(=O)N2 was read as aSyn UTR act -134*.
For Cc1cc(NC(=O)c2cccnc2)ccc1Br the results were aSyn UTR act -147*.
For CCOC(=O)N1CCN(C(=O)c2cc(COc3cccc(C(F)(F)F)c3)on2)CC1 the results were aSyn UTR act -92*.
For CCc1ccc(NC(=O)Nc2cnccn2)cc1 the results were aSyn UTR act -104*.
For O=C(O)COn1c(-c2ccccc2)nc2ccc([N+](=O)[O-])cc21 the results were aSyn UTR act -165*.
`Cc1cc2ncc(-c3cccc(Cl)c3)cn2n1` gave aSyn UTR act -117*.
COc1cccc(NC(=O)COc2cc(O)c3c(c2)OC(C)(C)CC3=O)c1 was read as aSyn UTR act -87*.
COc1cc(OC)c(C(=O)O/N=C(\N)c2cccc(C)c2)cc1OC was read as aSyn UTR act -67*.
COc1cccc(NC(=O)CN(C)C(=O)CNC(=O)c2ccc(Oc3ccccc3)cc2)c1 was read as aSyn UTR act -124*.
`O=[N+]([O-])c1ccccc1N/N=C\c1ccccc1Cl` gave aSyn UTR act -209*.
Screening CN(C)S(=O)(=O)c1cccc(-c2nnc(-c3ccccc3)o2)c1 returned aSyn UTR act -113*.
Screening CCc1ccc(S(=O)(=O)Nc2ccc(-c3nc4cccnc4s3)cc2)s1 returned aSyn UTR act -98*.
`CNC(=O)c1csc(-c2ccc(C)cc2)n1` gave aSyn UTR act -81*.
`CCN(CC)C(=S)SCC(=O)c1ccccc1` gave aSyn UTR act -165*.
O=C(Nc1ccccc1F)Nc1ccccc1F was read as aSyn UTR act -239*.
Screening O=C(NCc1ccccn1)c1ccc(Cn2c(=S)[nH]c3ccc(Br)cc3c2=O)cc1 returned aSyn UTR act 40.
`O=C(CN1CCOCC1)Nc1ccc(C2CCCCC2)cc1` gave aSyn UTR act -75*.
Screening CCn1c(O)c(N=Nc2ccc3ccccc3n2)c2ccccc21 returned aSyn UTR act -143*.
C=CCNC(=O)c1c(Cl)cnn1-c1ccc(C)cc1 was read as aSyn UTR act -95*.
`Cc1cc(C)n2nc(C(=O)Nc3nccs3)nc2n1` gave aSyn UTR act -112*.
CC(Sc1nnc(-c2cccnc2)n1-c1ccccc1)C(=O)NCc1ccc2c(c1)OCO2 (stereo not given) was read as aSyn UTR act -71*.
`O=C(N/N=C/c1cc(Br)cs1)c1c[nH]c2ccccc12` gave aSyn UTR act -68*.
For O=C(NC(=S)Nc1ccc2c(c1)OCCO2)c1ccccc1F the results were aSyn UTR act -155*.
COc1ccc(NC(=O)c2ccc(C)cc2)c(OC)c1 was read as aSyn UTR act -189*.
Screening CCN1CCN(C(=O)c2ccc3c(=O)n(CCc4ccccc4)c(=O)[nH]c3c2)CC1 returned aSyn UTR act -72*.
For Cc1nc2oc3ccc(Cl)cc3c(=O)c2cc1C(=O)O the results were aSyn UTR act -62*.
For CC(=O)[C@@]1(O)C(C)CC2C3C=C(C)C4=Cc5c(cnn5-c5ccccc5)C[C@]4(C)C3C(O)C[C@@]21C (stereo not given in full) the results were aSyn UTR act 81.
For O=C(CCS(=O)(=O)c1ccccc1)N(CCCN1CCOCC1)c1nc2ccccc2s1 the results were aSyn UTR act -106*.
`CCOC(=O)c1ccc2nc3c(cc2c1)CCS3` gave aSyn UTR act -148*.
For Cc1cc(SC(C)C(=O)NCC(=O)Nc2ccc(F)c(F)c2F)nc2ccccc12 (stereo not given) the results were aSyn UTR act 46.
`O=C(Nc1ccc(F)cc1)c1ccccc1F` gave aSyn UTR act -135*.
